Each structure is given as a SMILES string. Out of some 320,000 compounds screened, about 740 (0.23%) were called active. Roughly 2% stayed inconclusive and do not appear here. The rule behind the calls is not given here. This excerpt belongs to a sample that is enriched for actives.

AC50 data for 1 compound are collected here from ChEMBL document CHEMBL1201862, “PubChem BioAssay data set” (2004).

The subject of the experiment is Saccharomyces cerevisiae. Briefly: qHTS Assay for Small Molecule Inhibitors of Mitochondrial Division or Activators of Mitochondrial Fusion. As to conditions: read-out: Potency. The experiment is classed as functional. (qHTS replaces the single test concentration by a dilution series.)
In the case of `O=C(O)Cc1ccccc1Nc1c(Cl)cccc1Cl` [DICLOFENAC SODIUM], the AC50 is 20.6 µM (active).
